Screening data: PubChem, National Center for Advancing Translational Sciences (NCATS)
Rows were chosen to be rich in hits. Some 11% of all compounds tested hit in one or more screens of this group.
G9a block = qHTS Assay for Inhibitors of Histone Lysine Methyltransferase G9a. G9a H3K9 monomethylation, AlphaScreen, 2 h. 350,000 compounds, 8.8% hits. Potency, µM (highest dose often 102 µM), inactives show at the top dose activity, negative = inhibition, actives largely listed as inhibitors; note: potency is the fitted concentration of half-maximal effect; % is set by controls: 0 for no effect and ±100 for the full control effect; nearly all actives have a fitted effect of over 75% in size
Target sequence (Q96KQ7 913-1193 limits assumed): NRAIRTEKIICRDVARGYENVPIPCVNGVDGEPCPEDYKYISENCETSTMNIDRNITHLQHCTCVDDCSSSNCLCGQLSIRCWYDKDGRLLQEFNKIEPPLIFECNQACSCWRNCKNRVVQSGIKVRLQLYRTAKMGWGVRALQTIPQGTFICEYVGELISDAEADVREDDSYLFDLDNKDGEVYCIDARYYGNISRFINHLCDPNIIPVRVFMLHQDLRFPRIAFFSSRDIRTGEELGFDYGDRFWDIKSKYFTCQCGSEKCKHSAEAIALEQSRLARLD
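Using a bead-based AlphaScreen, monomethylated H3K9 product from 2 h room-temperature reactions (G9a 20 nM, peptide 500 nM, SAM 20 uM) was detected with 0.5 ug/mL rabbit anti-H3K9me1 antibody.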
HP1b binding inh = HTS for Inhibitors of HP1-beta Chromodomain Interactions with Methylated Histone Tails; Chromobox protein homolog 1 (Homo sapiens), P83916; AlphaScreen HP1-beta / biotin-H3K9me3 peptide binding; Potency, µM (series often up to 114 µM), for the others: at the highest dose activity change, negative = inhibition, most hits filed as inhibitors; 390,000 compounds, 0.56% hits; AID 540317, 2011; note: potency is the fitted concentration of half-maximal effect; nearly all actives have a fitted effect of over 70% in size
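Compound inhibition of the preformed complex between 50 nM HP1-beta and 50 nM biotinylated H3K9me3 peptide was read by AlphaScreen. Buffer was PBS pH 7.4 with 0.01% Tween-20. Incubations ran 30 min at room temperature, with 10 ug/mL donor/acceptor beads.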
BAZ2B block = qHTS Assay for Inhibitors of BAZ2B | Bromodomain adjacent to zinc finger domain protein 2B (Homo sapiens), Q9UIF8 | AlphaScreen BAZ2B-H3K14Ac peptide displacement | Potency, µM (highest dose often 114 µM), for the others: at the top dose activity change, negative = inhibition, most hits filed as inhibitors | 360,000 compounds, 4.4% hits; note: potency is the fitted concentration of half-maximal effect; % is set by controls: 0 for no effect and ±100 for the full control effect; nearly all actives have a fitted effect of over 60% in size
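Compounds, titrated to a top concentration of 110 uM, were incubated 30 min at room temperature with preformed BAZ2B/acetyl-K14 H3 peptide complex (50 nM each). Proximity signal was measured by AlphaScreen after 20 min with beads.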
JMJD2A Tudor = qHTS Assay for Inhibitors of JMJD2A-Tudor Domain; 390,000 compounds, 4.4% hits; Lysine-specific demethylase 4A (Homo sapiens), O75164; AlphaScreen JMJD2A-Tudor / H3K4me3 peptide binding; AID 504339, 2011; Potency, µM (series often up to 114 µM), for inactives: top-dose activity change, negative = inhibition, most hits filed as inhibitors; note: potency is the fitted concentration of half-maximal effect; % is set by controls: 0 for no effect and ±100 for the full control effect; nearly all actives have a fitted effect of over 50% in size
L3MBTL1 block = qHTS Assay for the Inhibitors of L3MBTL1; Lethal(3)malignant brain tumor-like protein 1 (Homo sapiens), Q9Y468; AlphaScreen L3MBTL1–H3K9me1 peptide binding; Potency, µM (top dose mostly 57.1 µM), for the others: top-dose activity, negative = inhibition, most hits filed as inhibitors; 230,000 compounds, 0.66% hits; note: potency is the fitted concentration of half-maximal effect; % is set by controls: 0 for no effect and ±100 for the full control effect; nearly all actives have a fitted effect of over 60% in size
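AlphaScreen proximity signal between nickel-chelate acceptor and streptavidin donor beads (final 10 ug/mL) reports binding of 50 nM L3MBTL1 to 75 nM biotin-H3 K9me1 peptide; complex incubated with compounds 30 min at room temperature; cefsulodin titration as control.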
PI5P4Ka inh = qHTS for Inhibitors of phosphatidylinositol 5-phosphate 4-kinase (PI5P4K); Phosphatidylinositol 5-phosphate 4-kinase type-2 alpha (Homo sapiens), P48426; PI5P4Kalpha enzyme, ADP-Glo luminescence, 60 min; hits give low values; max response, %; 330,000 compounds, 1.2% hits; active = max response of -50% or lower; inconclusive = between -30% and -50%; inactive = -30% or higher; note: value at the top dose of about 77 µM; % is set by controls: 0 for no effect and ±100 for the full control effect
Target sequence (P48426 whole entry, looked up): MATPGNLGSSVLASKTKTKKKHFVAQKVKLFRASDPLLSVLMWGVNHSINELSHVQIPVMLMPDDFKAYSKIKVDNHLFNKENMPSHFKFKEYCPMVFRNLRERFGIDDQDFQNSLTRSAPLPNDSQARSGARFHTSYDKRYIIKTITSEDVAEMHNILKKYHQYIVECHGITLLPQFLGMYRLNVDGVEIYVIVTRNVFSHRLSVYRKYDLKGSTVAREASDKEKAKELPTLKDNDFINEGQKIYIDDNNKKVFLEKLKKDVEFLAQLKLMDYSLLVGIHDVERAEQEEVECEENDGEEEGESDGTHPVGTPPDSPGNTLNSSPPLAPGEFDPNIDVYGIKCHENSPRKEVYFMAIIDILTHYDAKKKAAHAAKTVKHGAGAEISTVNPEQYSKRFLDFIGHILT
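ADP-Glo luminescence end-point after a 60 min room-temperature kinase reaction. PI5P4Kalpha and substrate in HEPES pH 7.4 buffer with EGTA, 0.1% CHAPS and 5% DMSO; ATP at 5 microM final.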
* marks the source's active call; other numbers are inactive results; u = inconclusive; x = no result shown; [ ] = dose if it differs, or a comment. Unless noted, calls come from the whole dose curve; as a rule, active = well fitted inhibition curve with a large enough effect; inconclusive = small, poorly fitted or top-dose-only effect; inactive = no such curve, though single readings can be large or run the other way.

SMILES	G9a block	HP1b binding inh	BAZ2B block	JMJD2A Tudor	L3MBTL1 block	PI5P4Ka inh
C[C@H](N)C(=O)N[C@@H](C)C(=O)N[C@@H](Cc1ccccc1)C(=O)CCl	15.8µM*	x	x	x	x	x
O=C(Oc1ccccc1)N1CCC[C@@]2(CCN(Cc3nccs3)C2)C1	-6.4%[12.7 µM]	x	x	x	x	x
CCCC(C)C1(CC)C(=O)NC(=O)NC1=O (stereo unspecified)	-43.4%[2.33 µM]	x	x	x	x	x
O=C(O)Cn1cc(/C=C2\C(=O)NC(=O)N(Cc3ccco3)C2=O)c2ccccc21	15.8µM*	-30.5%	70.8µM*	79.4µM*	5.01µM*	u
C/C(=C/C=C/[C@@H](C)C(=O)O)[C@H]1CN[C@H](C(=O)O)[C@H]1CC(=O)O	u	20.9%	-1.6%	56.2µM*	u	1.7
CC1=CC(=C2C(=O)NC(=O)NC2=O)C=C(C(F)(F)F)N1Cc1ccccc1	x	32.6%	-12.6%	-11.8%	39.1%	-4.9
O=C(CSc1ccc(Cl)cc1)NC1=NN(c2ccccc2)C(=O)C1	-1.4%	-10.8%	u	u	x	u
CNC(C)Cc1ccccc1OC (stereo unspecified)	6.3%[59 µM]	x	x	x	x	x
O=C(Oc1cccnc1)c1ccc(Cl)cc1	u	32.3%	u	7.4%	-5.6%	0.4
CCN(CC)c1ccc(N=Cc2c(O)n(-c3ccc(OC)cc3)c(=O)[nH]c2=O)cc1	50.1µM*	10.3%	-0.3%	3.0%	x	1.2
Cc1ccc(C)c(S(=O)(=O)Nc2ccc3c(c2)CCCN3C(=O)c2cccs2)c1	u	13.7%	-25.8%	-17.2%	x	x
COc1ccc(-n2c(/C=C3\C(=O)Nc4ccccc43)nc3ccccc3c2=O)cc1	-2.5%	-1.4%	2.3%	1.4%	x	1.9
O=c1c2ccccc2nc(/C=C\c2cccc(Br)c2)n1-c1ccc(O)cc1	22.2%[59 µM]	30.0%	-1.2%	-20.9%	x	x
Cc1cc(C)c(-n2c(O)c(/C=N/NC(=O)c3ccncc3)c(=O)[nH]c2=O)c(C)c1	7.5%	48.8%	-38.9%	u	-8.4%	-16.6
O=C(COc1ccc(Br)cc1)N1CCN(Cc2ccc3c(c2)OCO3)CC1	x	u	50.1µM*	8.91µM*	x	1.3
C=CCN1C(=O)NC(=O)/C(=C/c2cccn2C)C1=O	50.1µM*	17.2%	1.1%[57.1 µM]	-16.9%	-19.7%	u
c1cncc(CNC2=NCCCCC2)c1	u	4.1%	79.4µM*	-12.1%	-8.1%	x
CCN(CC)P(=S)(c1c(C)nc2ccccn12)c1c(C)nc2ccccn12	14.1µM*	-24.6%	-4.0%	-11.7%	0.8%	-14.1
Cc1ccccc1-n1c(O)c(/C=C2/C(c3ccccc3)=Nc3ccccc32)c(=O)[nH]c1=O	u	u	u	u	23.7%	-19.1
Cc1cc(-c2ccc(C)c(S(=O)(=O)N3CCOc4ccc(Cl)cc43)c2)on1	24.2%[59 µM]	63.6%	32.9%	-10.1%	x	x
O=c1c(O)c(-c2ccc(O)c(O)c2)oc2cc(O)cc(O)c12	12.6µM*	-7.7%	u	u	x	-83.6*
CC(Cc1ccc(OCC(=O)O)cc1)NCC(O)c1cccc(Cl)c1 (stereo unspecified)	20.5%[12.7 µM]	x	x	x	x	x
Oc1ccccc1CN(CCc1ccccc1)Cc1ccccc1	-9.7%[0.501 µM]	-19.5%	u	44.7µM*	3.7%[2.29 µM]	14.6
Cc1ccc(NC(=O)OC(C)CNC(=O)Oc2cccc(C)c2)cc1 (stereo unspecified)	2.5%	31.3%	u	-11.6%	-17.7%	-3.3
[N-]=[N+]=CC(=O)OC[C@H](N)C(=O)O	14.8%	29.1%	3.7%	31.6µM*	7.1%	-1.8
SMILES	G9a block	HP1b binding inh	BAZ2B block	JMJD2A Tudor	L3MBTL1 block	PI5P4Ka inh
NC1CCCCC1N=Cc1c(O)n(CCc2ccc(F)cc2)c(=O)[nH]c1=O (stereo unspecified)	1µM*	25.1%	44.7µM*	-19.6%	-1.9%	-0.4
O=c1[nH]c(=S)n(Cc2ccc(F)cc2)c(O)c1C=NCCCn1ccnc1	-29.4%	13.8%	-25.9%	-20.6%	-17.4%	2.2
O=c1c2ccccc2nc(/C=C/c2ccc(O)c(O)c2)n1-c1ccccc1	7.94µM*	-15.0%	u	-33.6%	-3.1%	-25.9
CCOc1c(P(=S)(N(C)C)N(C)C)c(C)nn1-c1ccccc1	u	38.2%	2.8%	14.2%	11.2%	15.7
CC/C(=N\NC(=O)c1ccccc1O)c1c(O)n(C2CCCCC2)c(=O)[nH]c1=O	u	8.0%	-2.4%	-33.3%	x	-74.1*
CCCCn1c(O)c(/C=N/NC(=O)c2ccncc2)c(=O)[nH]c1=O	x	41.0%	u	u	-1.9%	-65.4*
C[N+]1([O-])[C@@H]2CC(OC(=O)[C@H](CO)c3ccccc3)C[C@H]1[C@@H]1O[C@@H]12 (stereo partly specified)	u	41.9%	-4.6%	-3.4%	14.7%	-59.3*
CCN(CC)C(=O)c1ccc2c(c1)C1C=CCC1C(C(=O)O)N2 (stereo unspecified)	1.58µM*	28.2µM*	25.1µM*	11.2µM*	x	u
CCCN1CCc2cccc3c2C1Cc1ccc(O)c(O)c1-3 (stereo unspecified)	1µM*	x	x	x	x	x
COc1cc(OC)cc(C(=O)NC(=S)N2C[C@H]3C[C@H](C2)c2cccc(=O)n2C3)c1	50.1µM*	1.9%	u	-27.9%	-2.1%	-0.7
O=c1c2ccccc2nc(/C=C/c2ccc([N+](=O)[O-])o2)n1-c1ccc(O)cc1	50.1µM*	17.6%	u	-35.0%	u	-18.6
COc1ccc(N2C(=O)/C(=C/c3ccc(C)o3)C(=O)NC2=S)c(OC)c1	12.0%[0.501 µM]	-22.9%	50.1µM*	50.1µM*	-7.3%[2.29 µM]	u
N#Cc1cccc(NC(=O)c2sc3nc4c(cc3c2N)N2CCC4CC2)c1	1.0%[59 µM]	57.0%	5.1%	17.1%	x	x
N[C@@H](Cn1cc(I)c(=O)[nH]c1=O)C(=O)O	35.5µM*	x	x	x	x	x
